ST2 IL33 inh = inhibitors of human ST2 (IL1RL1) binding to IL-33, primary screen, biochemical, AlphaLISA | Interleukin-1 receptor-like 1 (Homo sapiens), Q01638 | AlphaLISA ST2-Fc/biotin-IL-33 interaction, 1 h | inhibition, % for hits at 17 µM | 78,000 tested, 2.3% active | AID 1259354, 2018; in the data active means inhibition above about 30%
Target sequence (Q01638 whole entry, looked up): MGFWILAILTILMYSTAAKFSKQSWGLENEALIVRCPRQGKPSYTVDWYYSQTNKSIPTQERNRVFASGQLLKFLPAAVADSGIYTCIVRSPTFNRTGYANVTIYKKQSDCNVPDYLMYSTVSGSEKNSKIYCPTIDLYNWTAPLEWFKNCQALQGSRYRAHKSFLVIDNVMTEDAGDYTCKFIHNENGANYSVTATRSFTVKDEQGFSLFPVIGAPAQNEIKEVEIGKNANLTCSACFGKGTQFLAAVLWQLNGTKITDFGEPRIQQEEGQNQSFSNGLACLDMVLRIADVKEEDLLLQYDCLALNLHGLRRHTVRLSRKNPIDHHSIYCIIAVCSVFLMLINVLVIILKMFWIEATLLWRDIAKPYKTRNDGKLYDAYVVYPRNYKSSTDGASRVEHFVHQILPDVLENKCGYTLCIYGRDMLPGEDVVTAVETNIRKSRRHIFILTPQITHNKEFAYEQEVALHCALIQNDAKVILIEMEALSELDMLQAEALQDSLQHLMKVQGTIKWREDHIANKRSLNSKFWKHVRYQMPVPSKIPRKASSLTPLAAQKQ
Active calls of the source: *; i = inactive; ! = not active in a repeat. Shown is part of a subset that was picked to be rich in hits.

SMILES	ST2 IL33 inh
CC(C)c1ccc(N(CC(=O)Nc2ccc3c(c2)OCO3)S(C)(=O)=O)cc1	i
COc1ccc(-c2noc([C@@H]3C[C@@H](O)CN3Cc3ccccc3)n2)cc1	i
Nc1cc(C(=O)O)ccc1NC1CCCCC1	31.0%*
CN(C)c1ccc(CNc2ccc3c(c2)ncn3C)cc1	46.0%*!
O=C(NC1CC1)C1CCN(S(=O)(=O)N2CCCC2)CC1	i
CCN(CC)CCCNc1c2c(c(C#N)c3nc4ccccc4n13)CCC2	42.0%*
O=C1NC(=O)/C(=C/c2ccc([N+](=O)[O-])cc2)S1	i
O=[N+]([O-])c1ccc2nc(-c3ccco3)c(-c3ccco3)nc2c1	36.0%*
Cc1ccn2c(=O)cc(COc3cccc(NC(=O)COc4ccccc4F)c3)nc2c1	i
O=C1NN(c2cc(Cl)cc(Cl)c2)C(=O)/C1=C\c1cccn1-c1ccc([N+](=O)[O-])cc1	i
COc1ccc(S(=O)(=O)NCC2CCCN(C(=O)c3cncs3)C2)cc1 (stereo not drawn)	i
COc1ccc(NC(=O)CN2C(=O)C3CCCCN3c3ccc(C(=O)N4CCCC4)cc32)cc1 (stereo not drawn)	i
NC(=O)c1oc2ccccc2c1NC(=O)c1ccco1	i
CCn1c2ccccc2c2cc(CN3CCCN(C)CC3)ccc21	i
CCc1ccc(CN(C)C(=O)C2CCC(=O)N(CC3CCCCC3)C2)nc1 (stereo not drawn)	i
COc1cccc(-n2c(=O)[nH]cc(C(=O)N3CCc4ccccc43)c2=O)c1	i
Cc1nc(SCC(=O)Nc2nncs2)n[nH]1	i
Cc1cccc(-c2nc(S(=O)(=O)c3ccccc3)c(N3CCOCC3)o2)c1	i
Cc1ccc2c(c1)C(=O)C(=O)N2	i
Cc1ccc(-c2[nH]nc3c2C(c2ccccc2F)C(C#N)=C(N)O3)cc1 (stereo not drawn)	i
COc1ccc(CNC(=O)C[C@@H]2O[C@H](CNC(=O)Nc3cccc(F)c3)[C@@H](O)[C@H]2O)cc1	i
COc1ccc(NC(=O)N2C[C@@H]3C[C@H](C2)c2ccc(NS(=O)(=O)c4cccc(F)c4)c(=O)n2C3)cc1	i
O=C(c1nn2cc(Br)cnc2c1Br)N1CCOCC1	i
COc1ccc2oc(=Nc3ccc(-c4ccccc4)cc3)c(C(N)=O)cc2c1	i
O=C1S/C(=C\c2c(NCC3CCCO3)nc3ccccn3c2=O)C(=O)N1Cc1ccccc1 (stereo not drawn)	i
SMILES	ST2 IL33 inh
O=C(O)CC1C(=O)NCCN1CC1CCCCC1 (stereo not drawn)	i
Cc1ccc(N2CN=C3SCC(=O)N3C2)cc1C	37.0%*
O=c1oc(-c2cc([N+](=O)[O-])ccc2Cl)nc2ccc(I)cc12	i
Cc1ccc(-n2c(SCC(=O)N3CCCCC3)nc3c(c2=O)SCC3)cc1	i
COC(=O)c1cccc(NC(=S)N[C@H]2CO[C@H]3[C@@H]2OC[C@H]3OC(=O)NC2CCCCC2)c1	i
O=C1CCCc2oc3c(Cl)cc(NS(=O)(=O)c4ccc5ccccc5c4)cc3c21	i
COc1ccc(-c2oc3ncn(CCO)c(=N)c3c2-c2ccc(OC)cc2)cc1	i
CC(=O)NC(=O)c1cc2cc(Br)ccc2oc1=Nc1ccc(C#N)cc1	32.0%*
COc1ccc2oc(=O)c(NC(=O)/C=C/c3ccccc3)cc2c1	i
Cc1cccc(NC(=O)c2ccc([N+](=O)[O-])cc2Cl)c1	31.0%*
CSc1nnc2c(n1)OC(c1ccc(O)c(Cl)c1)Nc1ccccc1-2 (stereo not drawn)	i
CN(CCC#N)S(=O)(=O)c1ccc2c(c1)CCN2C(=O)C1CC1	i
CC(=O)Nc1ccc(Cl)c(C(=O)NCc2c(F)cccc2F)c1	i
Cn1c(=O)c2c(nc(CN3CCN(c4ccc(F)cc4)CC3)n2CC(N)=O)n(C)c1=O	i
CN(CCc1ccccn1)[C@H]1[C@@H]2OC[C@@H](O2)[C@@H](NC(=O)Nc2ccccc2)[C@@H]1O	i
Cc1ccc(C)c(S(=O)(=O)N=C2C=C(Br)C(=O)c3ccccc32)c1	34.0%*
COc1ccc(OC(C)C(=O)Nc2ccc3c(c2)OCO3)cc1 (stereo not drawn)	i
O=C(Nc1nc(-c2ccccn2)cs1)c1ccc(C(=O)c2ccccc2)cc1	i
Cc1c(NC(=O)c2sc3cccc(Cl)c3c2Cl)c(=O)n(-c2ccccc2)n1C	i
O=C(Nc1cccc(N2CCC(NCc3ccccc3OC(F)(F)F)CC2)c1)c1ccncc1	i
COCCN1C(=O)N(CCc2ccccc2)C(=O)C12CCN(C1CCSC1)CC2 (stereo not drawn)	i
Cc1ccc(-c2nc3cnccn3c2NC2CCCCC2)o1	i
CC(=O)Cc1nsc(Nc2ccc(Br)cc2)n1	i
COc1ccccc1OCCOc1ccccc1Cl	i

Screening results: PubChem BioAssay, Paczesny and Yang Labs, IUPUI and University of Michigan
